Assay results taken from PubChem BioAssay (NCI).
About 79,000 compounds went through this panel and 15% of them were active in at least one assay; those are over-represented in the sample as a whole. The source made the active and inactive calls. Rule as the data show it: active = growth inhibition above about 70%; inactive = the rest.

Experiment: NCI Yeast Anticancer Drug Screen. Data for the rad18 strain (AID 177)
Conditions: S. cerevisiae rad18 mutant growth inhibition; at 33.0 µM; stronger effect = higher value
How it was run: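 DNA-repair-defective yeast; compound treatment; growth inhibition scored against vehicle.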
For `CCN(CC)CC[n+]1ccc2c(C)c3[nH]c4ccc(O)cc4c3c(C)c2c1`, the growth inhibition was 12% (inactive).
For `O=[n+]1c2ccc(Cl)cc2n([O-])c2ccc(Cl)cc21`, the growth inhibition was 37% (inactive).
With `CCOP(=O)(OCC)C(Cc1ccccc1)N=C(c1ccccc1)c1ccccc1` (centres undefined) the growth inhibition was 87% (active).
In the case of `CC[C@@]1(O)C(=O)OCc2c1cc1n(c2=O)Cc2cc3c(N)cccc3nc2-1`, the growth inhibition was -15% (inactive).
With `COC1C=COC2(C)Oc3c(C)c(O)c4c(c3C2=O)/C(=N/C2CCC(O)OC2C)C=C(NC(=O)/C(C)=C\C(=O)C2CC2C(O)C(C)C(O)C(C)C(OC(C)=O)C1C)C4=O` (centres undefined) the growth inhibition was 10% (inactive).
In the case of `COc1cc2c(c(OC)c1OC)-c1c(cc3c(c1OC)OCO3)CC(C)C(C)(O)C2OC(=O)c1ccccc1` (centres undefined), the growth inhibition was -10% (inactive).
With `O=c1ssc2ncccc12` the growth inhibition was 97% (active).
For `O=C1C2C(C(=O)N1c1ccc(OCc3ccccc3)cc1)C1c3ccccc3C2C2CCCCN21` (centres undefined), the growth inhibition was 24% (inactive).
With `COc1ccc(-c2cn(-c3ccc(I)cc3)c3ncnc(N)c23)cc1` the growth inhibition was -4% (inactive).
For `CCOC(=O)C(NC(=O)c1ccccc1)(N1CCN(c2cc3c(cc2F)c(=O)c(C(=O)O)cn3C2CC2)CC1)C(F)(F)F` (centres undefined), the growth inhibition was 2% (inactive).
With `C/C(=N\O)C1CC2C=C(C#N)C1N(Cc1ccccc1)C2` (centres undefined) the growth inhibition was 77% (active).
In the case of `CC/C(=C(\c1ccccc1)c1ccc(OCCN(C)C)cc1)c1ccccc1`, the growth inhibition was 98% (active).
With `COc1ccccc1N=NC(C(=O)c1ccccc1)C(=O)c1ccccc1` the growth inhibition was 96% (active).
In the case of `CC(O)C(O)C(O)C(/C=N\Nc1ccccc1)=N/Nc1ccccc1` (centres undefined), the growth inhibition was 95% (active).
